Inconclusive results are not listed. Activity calls are given as the source filed them. How the source made its calls, unless noted: active means hit-call score of the fitted dose curve at least 0.9, where 1 is the maximum; inconclusive means response in the unintended direction; inactive means score below 0.9.

The target of experiment [1] is Nuclear receptor subfamily 1 group I member 3 (Homo sapiens) (UniProt Q14994). In words: ATG_CAR_TRANS: Attagene TRANS-FACTORIAL HepG2 Assay for human Constitutive Androstane Receptor (CAR) (AID 2282969).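 Further: activators raise reporter mRNA above DMSO so AC50 marks induction.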 The conditions noted are these: HepG2 Attagene TRANS-FACTORIAL CAR reporter. The gist of the method:
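Readout is reporter mRNA induction, quantified by fluorescent primer extension and capillary electrophoresis after RT-PCR. Cells were HepG2 transiently carrying chimeric NR-Gal4 constructs with GAL4-UAS reporters, treated for 24 h; activity scored upward from DMSO.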

Experiment [2] deals with Estrogen receptor (Homo sapiens) (UniProt P03372). In words: ATG_ERa_TRANS: Attagene TRANS-FACTORIAL HepG2 Assay for human Estrogen Receptor alpha (ERa) (AID 2282970). The conditions noted are these: HepG2 Attagene TRANS ERa GAL4 reporter, mRNA. In outline:
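HepG2 cells transiently transfected with multiplexed GAL4-UAS reporter units; ERa activity read via exogenous chimeric NR-Gal4 protein. After 24 hour compound exposure, reporter mRNA measured by RT-PCR with 6-FAM labelling and capillary electrophoresis; gain-of-signal fitted relative to DMSO.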

The target of experiment [3] is X-box-binding protein 1 (Homo sapiens) (UniProt P17861). Put plainly: ATG_Xbp1_CIS: Attagene CIS-FACTORIAL HepG2 Assay for human X-box Binding Protein 1 (XBP1) (AID 2282972; active means hit-call score of the fitted dose curve at least 0.9, where 1 is the maximum; inactive means score below 0.9). The conditions noted are these: HepG2 XBP1 cis-element reporter, Attagene multiplex; actives raise or lower the signal. In outline:
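HepG2 cells transiently transfected with multiple cis-element reporter units report endogenous TF activity; 24 h exposure, then reporter mRNA measured by RT-PCR, 6-FAM labelling, HpaI digestion and capillary electrophoresis. Bidirectional fitting versus DMSO.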

The target in experiment [4] is Androgen receptor (Homo sapiens) (UniProt P10275). Put plainly: ATG_AR_TRANS: Attagene TRANS-FACTORIAL HepG2 Assay for human Androgen Receptor (AR) (AID 2282973). The conditions noted are these: HepG2 Attagene TRANS-FACTORIAL AR reporter transcription. In outline: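 HepG2 cells transiently transfected with multiplexed GAL4-UAS reporter units and chimeric NR-Gal4 fusion; 24 h compound exposure. Reporter mRNA measured by RT-PCR, 6-FAM labelling, HpaI digestion and capillary electrophoresis; gain-of-signal fitted relative to DMSO baseline.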

In experiment [5] the target is Oxysterols receptor LXR-alpha (Homo sapiens) (UniProt Q13133). In words: ATG_LXRa_TRANS: Attagene TRANS-FACTORIAL HepG2 Assay for human Liver X Receptor alpha (LXRa) (AID 2282980). The conditions noted are these: HepG2 Attagene TRANS reporter, LXRa transactivation. In outline: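 HepG2 cells were transiently transfected with multiplexed reporter units driven by chimeric LXRa–GAL4 fusion proteins, then dosed for 24 h. Reporter mRNA was quantified by RT-PCR, fluorescent labelling and capillary electrophoresis; gain of signal fitted against DMSO baseline.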
Sequence of Oxysterols receptor LXR-alpha (Homo sapiens) (Q13133 whole entry, looked up, the tested form may be a part): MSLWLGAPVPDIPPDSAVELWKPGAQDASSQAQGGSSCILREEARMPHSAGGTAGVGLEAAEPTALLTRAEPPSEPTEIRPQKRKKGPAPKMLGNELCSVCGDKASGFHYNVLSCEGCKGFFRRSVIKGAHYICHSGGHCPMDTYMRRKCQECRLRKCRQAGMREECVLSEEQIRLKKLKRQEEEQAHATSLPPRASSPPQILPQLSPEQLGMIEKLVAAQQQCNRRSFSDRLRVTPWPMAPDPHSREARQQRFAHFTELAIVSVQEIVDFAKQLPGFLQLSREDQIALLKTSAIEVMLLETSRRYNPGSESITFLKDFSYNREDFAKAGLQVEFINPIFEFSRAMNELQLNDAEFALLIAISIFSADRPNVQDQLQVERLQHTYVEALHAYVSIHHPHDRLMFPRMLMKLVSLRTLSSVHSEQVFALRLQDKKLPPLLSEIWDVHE

Experiment [6] is described as follows: ATG_M_06_TRANS: Attagene TRANS-FACTORIAL HepG2 Assay for M06 Transcription Factor (Internal Marker) (AID 2282983). The conditions noted are these: HepG2 Attagene TRANS M06 internal marker reporter. In outline:
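HepG2 cells transiently transfected with multiplexed GAL4-UAS reporter transcription units; after 24 h compound exposure, reporter mRNA measured by RT-PCR, FAM-labelled primer extension, HpaI digestion and capillary electrophoresis. Gain-of-signal fitted versus DMSO baseline; background control readout.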

Experiment [7] can be described thus: ATG_M_32_TRANS: Attagene TRANS-FACTORIAL HepG2 Assay for M32 Transcription Factor (Internal Marker) (AID 2282984). The conditions noted are these: HepG2 Attagene TRANS M32 internal marker reporter. The gist of the method:
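Measures reporter mRNA induction in human HepG2 liver cells after 24 h chemical treatment. Transcripts from transiently transfected GAL4-UAS reporter units are amplified, fluorescently labelled and sized by capillary electrophoresis; gain of signal relative to DMSO.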

The target of experiment [8] is Nuclear receptor subfamily 4 group A member 2 (Homo sapiens) (UniProt P43354). In words: ATG_NURR1_TRANS: Attagene TRANS-FACTORIAL HepG2 Assay for human Nuclear Receptor Related Protein 1 (NURR1) (AID 2282985). The conditions noted are these: HepG2 Attagene TRANS reporter, mRNA readout. In outline:
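Transient transfection of HepG2, human liver cells, with multiple GAL4-UAS reporter transcription units. Cells dosed 24 h, RNA isolated, reverse-transcribed, PCR-amplified, FAM-labelled, HpaI-digested, sized by capillary electrophoresis. DMSO served as negative control.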

Experiment [9] deals with Transcriptional activator Myb (Homo sapiens) (UniProt P10242). In words: ATG_Myb_CIS: Attagene CIS-FACTORIAL HepG2 Assay for human Myeloblastosis (Myb) Proto-Oncogene Transcription Factor (AID 2282986; active means hit-call score of the fitted dose curve at least 0.9, where 1 is the maximum; inactive means score below 0.9). The conditions noted are these: HepG2 Attagene CIS-FACTORIAL Myb reporter transcription; actives raise or lower the signal. In outline: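 Reporter transcript levels, quantified by fluorescent RT-PCR and capillary electrophoresis, serve as the read-out. Transfected HepG2 cells carrying cis-promoter reporter units are dosed for 24 hours, and curves are fitted bidirectionally against DMSO controls.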
Sequence of Transcriptional activator Myb (Homo sapiens) (P10242 whole entry, looked up): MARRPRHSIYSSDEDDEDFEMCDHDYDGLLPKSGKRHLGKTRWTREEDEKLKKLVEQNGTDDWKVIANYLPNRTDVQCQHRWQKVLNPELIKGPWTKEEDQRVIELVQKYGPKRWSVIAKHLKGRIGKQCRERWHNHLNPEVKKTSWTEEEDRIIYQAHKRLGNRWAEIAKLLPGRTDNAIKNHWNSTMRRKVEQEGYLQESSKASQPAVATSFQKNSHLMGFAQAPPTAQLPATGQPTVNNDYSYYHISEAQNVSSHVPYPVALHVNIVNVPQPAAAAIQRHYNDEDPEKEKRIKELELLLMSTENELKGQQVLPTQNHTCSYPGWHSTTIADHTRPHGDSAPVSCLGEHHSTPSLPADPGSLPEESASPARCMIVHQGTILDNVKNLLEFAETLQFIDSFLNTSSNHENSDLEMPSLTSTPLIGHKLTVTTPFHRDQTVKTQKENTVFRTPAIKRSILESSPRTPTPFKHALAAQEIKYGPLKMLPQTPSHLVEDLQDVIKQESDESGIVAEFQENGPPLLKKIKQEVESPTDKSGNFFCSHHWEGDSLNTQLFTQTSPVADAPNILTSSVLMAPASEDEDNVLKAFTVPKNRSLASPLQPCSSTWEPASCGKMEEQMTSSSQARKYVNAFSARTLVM

Experiment [10] in a line: ATG_NFI_CIS: Attagene CIS-FACTORIAL HepG2 Assay for human Nuclear Factor I (NFI) (AID 2282989; active means hit-call score of the fitted dose curve at least 0.9, where 1 is the maximum; inactive means score below 0.9). The conditions noted are these: HepG2 cis-regulatory reporter, NFI response element transcription; actives raise or lower the signal. In outline: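 Reporter transcripts were measured by RT-PCR with fluorescent primer extension and capillary electrophoresis 24 h post-treatment. HepG2 cells carried transiently transfected cis-regulated reporter constructs reporting endogenous factor activity; gain or loss fitted against DMSO baseline.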

Experiment [11] deals with Myc proto-oncogene protein (Homo sapiens) (UniProt P01106). Put plainly: ATG_Myc_CIS: Attagene CIS-FACTORIAL HepG2 Assay for human Myelocytomatosis (Myc) Proto-Oncogene Transcription Factor (AID 2282990; active means hit-call score of the fitted dose curve at least 0.9, where 1 is the maximum; inactive means score below 0.9). The conditions noted are these: HepG2, Attagene cis-reporter transcription factor activity; actives raise or lower the signal. In outline: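 HepG2, transient MRTU transfection (cis promoters, endogenous TFs); 24 h dosing; TriZol RNA → oligo(dT) RT → PCR → 6-FAM primer extension → HpaI cut → CE. Bidirectional fit vs DMSO.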
Sequence of Myc proto-oncogene protein (Homo sapiens) (P01106 whole entry, looked up): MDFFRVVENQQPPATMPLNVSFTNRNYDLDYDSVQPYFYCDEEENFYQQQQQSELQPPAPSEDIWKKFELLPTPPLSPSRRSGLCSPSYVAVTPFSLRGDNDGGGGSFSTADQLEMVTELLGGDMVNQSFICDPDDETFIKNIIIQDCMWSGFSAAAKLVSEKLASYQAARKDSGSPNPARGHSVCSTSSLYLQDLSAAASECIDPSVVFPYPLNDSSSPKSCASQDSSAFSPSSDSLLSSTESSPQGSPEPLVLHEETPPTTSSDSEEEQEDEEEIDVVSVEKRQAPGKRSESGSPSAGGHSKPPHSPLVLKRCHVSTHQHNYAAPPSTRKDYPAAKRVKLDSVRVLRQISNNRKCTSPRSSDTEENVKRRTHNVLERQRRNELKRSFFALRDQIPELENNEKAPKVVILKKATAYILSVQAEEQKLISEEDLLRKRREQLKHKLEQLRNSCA

Experiment [12] concerns the target Steroid hormone receptor ERR1 (Homo sapiens) (UniProt P11474). In words: ATG_ERRa_TRANS: Attagene TRANS-FACTORIAL HepG2 Assay for human Estrogen-Related Receptor alpha (ERRa) (AID 2282971). The conditions noted are these: HepG2 Attagene TRANS reporter, ERRa transactivation. In outline: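 HepG2 cells transiently transfected with multiplexed GAL4-UAS reporter units reading chimeric ERRa-Gal4 activity; 24 h compound exposure. Reporter mRNA measured by RT-PCR, 6-FAM labelling, HpaI digest and capillary electrophoresis; gain of signal fitted versus DMSO baseline.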

Experiment [13] addresses Glucocorticoid receptor (Homo sapiens) (UniProt P04150). In words: ATG_GR_TRANS: Attagene TRANS-FACTORIAL HepG2 Assay for human Glucocorticoid Receptor (GR) (AID 2282978).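 Further: activators score as hits since higher reporter transcript over DMSO is fitted.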 The conditions noted are these: HepG2 Attagene TRANS GR reporter, mRNA transcription. The gist of the method:
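Fluorescent capillary-electrophoresis quantitation of reporter mRNA is the readout, taken 24 h after dosing human HepG2 cells carrying transiently transfected GAL4-UAS reporter units activated by chimeric NR-GAL4 fusions; activity scored as induction over DMSO.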

Experiment [14] concerns the target Nuclear respiratory factor 1 (Homo sapiens) (UniProt Q16656). Put plainly: ATG_NRF1_CIS: Attagene CIS-FACTORIAL HepG2 Assay for human Nuclear Respiratory Factor 1 (NRF1) Orphan Gene (AID 2282987; active means hit-call score of the fitted dose curve at least 0.9, where 1 is the maximum; inactive means score below 0.9). The conditions noted are these: HepG2 NRF1 cis-element reporter, Attagene multiplex; actives raise or lower the signal. In outline:
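Multiplexed cis-reporter assay, HepG2 cells, 24 h treatment. Total RNA → oligo(dT) RT → PCR with reporter-specific primers → 6-FAM primer extension → HpaI cut → CE. Bidirectional fit vs DMSO.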

Experiment [15] can be described thus: ATG_M_19_TRANS: Attagene TRANS-FACTORIAL HepG2 Assay for M19 Transcription Factor (Internal Marker) (AID 2282974). The conditions noted are these: HepG2 Attagene TRANS-FACTORIAL M19 internal marker reporter. In outline: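 Fluorescence of 6-FAM-labelled reporter cDNA fragments, separated by capillary electrophoresis, served as the readout. These derived from HepG2 cells carrying transfected GAL4-UAS reporter units after 24 h dosing, with DMSO as negative control.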

Experiment [16] concerns the target Estrogen-related receptor gamma (Homo sapiens) (UniProt P62508). In words: ATG_ERRg_TRANS: Attagene TRANS-FACTORIAL HepG2 Assay for human Estrogen-Related Receptor gamma (ERRg) (AID 2282977).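 Further: hits increase reporter signal over DMSO so potencies reflect activators.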 The conditions noted are these: HepG2 Attagene TRANS reporter, ERRg transactivation. In outline:
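HepG2 cells transiently transfected with multiplexed GAL4-UAS reporter units driven by chimeric NR-Gal4 proteins; 24 h exposure. Reporter mRNA quantified by RT-PCR, fluorescent labelling, HpaI digestion and capillary electrophoresis; gain of signal vs DMSO.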

In experiment [17] the target is Bile acid receptor (Homo sapiens) (UniProt Q96RI1). In words: ATG_FXR_TRANS: Attagene TRANS-FACTORIAL HepG2 Assay for Farnesoid X Receptor (FXR) (AID 2282979).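 Further: hits raise reporter mRNA above DMSO so AC50 marks FXR activation.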 The conditions noted are these: HepG2 Attagene TRANS FXR-GAL4 reporter transcription. In outline: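 HepG2 cells transiently transfected with reporter constructs in which a chimeric FXR-GAL4 protein drives a GAL4-UAS reporter; 24 h compound exposure. Reporter mRNA measured by RT-PCR, FAM labelling, HpaI digestion and capillary electrophoresis; gain-of-signal versus DMSO.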

The target of experiment [18] is Oxysterols receptor LXR-beta (Homo sapiens) (UniProt P55055). Put plainly: ATG_LXRb_TRANS: Attagene TRANS-FACTORIAL HepG2 Assay for human Liver X Receptor beta (LXRb) (AID 2282981). The conditions noted are these: HepG2 Attagene TRANS GAL4-LXRb reporter, mRNA. In outline:
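Transient transfection HepG2 (multiplexed RTUs, GAL4-UAS); NR-Gal4 chimera; 24 h exposure; RNA → RT-PCR → 6-FAM primer extension → HpaI → CE; increase vs DMSO.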

In experiment [19] the target is Hepatocyte nuclear factor 4-alpha (Homo sapiens) (UniProt P41235). In words: ATG_HNF4a_TRANS: Attagene TRANS-FACTORIAL HepG2 Assay for human Hepatocyte Nuclear Factor 4 alpha (HNF4a) (AID 2282982). The conditions noted are these: HepG2 HNF4a transactivation reporter, mRNA readout. The gist of the method: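 Readout is fluorescent reporter-transcript fragments resolved by capillary electrophoresis after RT-PCR from HepG2 cells dosed for 24 h. Cells carried transfected GAL4-UAS reporter constructs measuring exogenous NR-GAL4 chimera activity; DMSO served as baseline.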
Sequence of Hepatocyte nuclear factor 4-alpha (Homo sapiens) (P41235 whole entry, looked up, the tested form may be a part): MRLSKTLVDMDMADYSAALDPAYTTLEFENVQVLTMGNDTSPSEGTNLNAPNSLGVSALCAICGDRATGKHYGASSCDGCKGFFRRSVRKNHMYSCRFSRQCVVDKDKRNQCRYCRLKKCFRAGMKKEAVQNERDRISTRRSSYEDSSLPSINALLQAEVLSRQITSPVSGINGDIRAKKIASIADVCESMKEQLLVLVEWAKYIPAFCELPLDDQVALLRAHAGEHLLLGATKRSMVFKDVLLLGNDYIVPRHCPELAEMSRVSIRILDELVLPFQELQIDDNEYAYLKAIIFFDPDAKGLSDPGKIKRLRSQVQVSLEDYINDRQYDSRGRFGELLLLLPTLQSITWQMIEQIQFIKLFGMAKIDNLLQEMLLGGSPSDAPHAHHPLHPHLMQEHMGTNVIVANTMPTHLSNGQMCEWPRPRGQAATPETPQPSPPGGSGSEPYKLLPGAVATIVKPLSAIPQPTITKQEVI

Experiment [20] in a line: ATG_GAL4_TRANS: Attagene TRANS-FACTORIAL HepG2 Assay for GAL4 (Internal Marker) (AID 2282976). The conditions noted are these: HepG2 Attagene TRANS GAL4 internal marker reporter. The gist of the method: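 HepG2 cells transiently transfected with multiplexed GAL4-UAS reporter constructs were dosed for 24 h. Reporter mRNA was measured by RT-PCR, 6-FAM primer extension, HpaI digestion and capillary electrophoresis, and gain of signal was fitted relative to DMSO.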

Sequence of X-box-binding protein 1 (Homo sapiens) (P17861 whole entry, looked up): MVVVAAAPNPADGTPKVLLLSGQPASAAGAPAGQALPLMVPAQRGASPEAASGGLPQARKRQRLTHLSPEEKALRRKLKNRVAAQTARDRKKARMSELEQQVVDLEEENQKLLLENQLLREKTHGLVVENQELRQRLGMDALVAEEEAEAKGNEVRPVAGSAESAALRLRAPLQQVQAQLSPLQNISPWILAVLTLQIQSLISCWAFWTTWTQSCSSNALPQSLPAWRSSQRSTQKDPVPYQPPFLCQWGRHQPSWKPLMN
Sequence of Nuclear receptor subfamily 1 group I member 3 (Homo sapiens) (Q14994 whole entry, looked up, the tested form may be a part): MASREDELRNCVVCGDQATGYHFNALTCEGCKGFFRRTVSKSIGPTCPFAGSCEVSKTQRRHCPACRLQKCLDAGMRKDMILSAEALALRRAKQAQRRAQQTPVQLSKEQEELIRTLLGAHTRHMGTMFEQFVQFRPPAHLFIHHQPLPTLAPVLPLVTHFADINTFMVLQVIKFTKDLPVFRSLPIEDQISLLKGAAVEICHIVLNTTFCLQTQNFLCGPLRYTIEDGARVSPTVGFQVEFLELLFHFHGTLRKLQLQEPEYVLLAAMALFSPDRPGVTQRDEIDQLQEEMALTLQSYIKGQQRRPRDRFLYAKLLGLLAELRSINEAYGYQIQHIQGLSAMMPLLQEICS
Sequence of Estrogen receptor (Homo sapiens) (P03372 whole entry, looked up, the tested form may be a part): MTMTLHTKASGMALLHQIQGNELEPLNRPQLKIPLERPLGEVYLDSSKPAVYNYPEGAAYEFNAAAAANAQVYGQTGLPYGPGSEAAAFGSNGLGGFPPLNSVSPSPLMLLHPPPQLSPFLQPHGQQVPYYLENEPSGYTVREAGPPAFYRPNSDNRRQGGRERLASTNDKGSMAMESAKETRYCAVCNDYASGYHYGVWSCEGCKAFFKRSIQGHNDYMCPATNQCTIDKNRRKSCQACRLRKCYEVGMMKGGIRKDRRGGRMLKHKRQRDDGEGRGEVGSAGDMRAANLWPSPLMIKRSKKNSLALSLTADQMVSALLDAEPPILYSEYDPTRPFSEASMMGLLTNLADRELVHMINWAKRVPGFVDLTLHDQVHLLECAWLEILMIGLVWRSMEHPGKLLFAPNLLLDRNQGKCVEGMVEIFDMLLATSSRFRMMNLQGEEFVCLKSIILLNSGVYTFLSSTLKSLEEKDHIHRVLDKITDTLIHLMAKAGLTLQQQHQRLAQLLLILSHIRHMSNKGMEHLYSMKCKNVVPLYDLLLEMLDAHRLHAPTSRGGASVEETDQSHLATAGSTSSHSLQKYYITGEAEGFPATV
Sequence of Steroid hormone receptor ERR1 (Homo sapiens) (P11474 whole entry, looked up, the tested form may be a part): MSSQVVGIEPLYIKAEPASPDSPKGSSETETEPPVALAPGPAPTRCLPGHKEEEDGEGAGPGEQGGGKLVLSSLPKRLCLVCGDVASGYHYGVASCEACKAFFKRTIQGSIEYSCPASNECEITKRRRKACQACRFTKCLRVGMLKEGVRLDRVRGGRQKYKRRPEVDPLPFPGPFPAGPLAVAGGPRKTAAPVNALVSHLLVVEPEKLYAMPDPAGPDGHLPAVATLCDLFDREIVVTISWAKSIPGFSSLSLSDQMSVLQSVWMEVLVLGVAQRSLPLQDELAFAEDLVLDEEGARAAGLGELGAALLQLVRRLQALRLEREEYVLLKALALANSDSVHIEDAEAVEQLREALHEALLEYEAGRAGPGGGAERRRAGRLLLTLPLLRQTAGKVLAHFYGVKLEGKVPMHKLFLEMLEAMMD
Sequence of Nuclear respiratory factor 1 (Homo sapiens) (Q16656 whole entry, looked up): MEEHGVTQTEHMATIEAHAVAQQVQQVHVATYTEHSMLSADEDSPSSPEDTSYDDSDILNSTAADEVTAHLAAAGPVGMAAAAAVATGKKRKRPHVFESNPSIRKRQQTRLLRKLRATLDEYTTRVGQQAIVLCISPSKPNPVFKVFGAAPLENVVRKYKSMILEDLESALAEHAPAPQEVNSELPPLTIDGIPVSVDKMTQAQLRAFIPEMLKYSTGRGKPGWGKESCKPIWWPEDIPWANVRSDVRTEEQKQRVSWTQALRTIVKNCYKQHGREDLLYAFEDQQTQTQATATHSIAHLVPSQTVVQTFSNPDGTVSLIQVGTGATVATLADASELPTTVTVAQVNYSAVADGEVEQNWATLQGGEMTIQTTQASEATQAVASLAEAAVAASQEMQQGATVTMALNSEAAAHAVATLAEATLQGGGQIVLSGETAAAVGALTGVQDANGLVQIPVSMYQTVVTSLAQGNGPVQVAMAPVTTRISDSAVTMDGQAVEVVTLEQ
Sequence of Nuclear receptor subfamily 4 group A member 2 (Homo sapiens) (P43354 whole entry, looked up, the tested form may be a part): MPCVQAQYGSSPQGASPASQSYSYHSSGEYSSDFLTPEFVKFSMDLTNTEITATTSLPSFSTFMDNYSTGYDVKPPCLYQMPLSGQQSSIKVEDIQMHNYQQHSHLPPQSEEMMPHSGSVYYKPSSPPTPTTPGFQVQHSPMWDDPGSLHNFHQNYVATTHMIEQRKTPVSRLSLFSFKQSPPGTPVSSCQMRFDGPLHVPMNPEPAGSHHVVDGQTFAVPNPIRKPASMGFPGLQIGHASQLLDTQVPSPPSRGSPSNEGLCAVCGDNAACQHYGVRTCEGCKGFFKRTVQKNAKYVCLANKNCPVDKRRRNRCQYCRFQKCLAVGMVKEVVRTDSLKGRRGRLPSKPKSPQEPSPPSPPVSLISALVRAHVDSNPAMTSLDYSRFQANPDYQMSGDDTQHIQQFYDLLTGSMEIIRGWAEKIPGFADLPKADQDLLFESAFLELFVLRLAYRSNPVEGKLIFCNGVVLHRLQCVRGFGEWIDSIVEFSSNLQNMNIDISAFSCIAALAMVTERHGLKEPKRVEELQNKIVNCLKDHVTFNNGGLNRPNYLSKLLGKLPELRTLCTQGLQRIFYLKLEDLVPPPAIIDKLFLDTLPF

For the compound `NC(=O)CCl`, the call in [1], in [2], in [3], in [4], in [5] and in [6] was inactive. For the same compound, the call in experiment [7], in experiment [8], in experiment [9], in [10] and in [11] was inactive.

In the case of `CCCSP(=S)(OCC)Oc1ccc(Cl)cc1Cl` (configuration not stated), the outcome in experiment [1], in experiment [12], in experiment [3], in [13], in experiment [5] and in [6] was inactive. The compound was called inactive in experiment [7], in experiment [9], in [14], in [10] and in [11]. Besides, the AC50 in experiment [2] is 2.91 µM (active).

With `OC(Cc1ccccc1Cl)(Cn1cncn1)C1(Cl)CC1` (configuration not stated), the result in experiment [1], in experiment [12], in experiment [3], in [15], in experiment [16] and in experiment [13] was inactive. In addition, the compound was called inactive in experiment [17], in experiment [5], in experiment [18], in experiment [19], in experiment [7] and in experiment [8]. Also, the compound was classed as inactive in experiment [9], in [14], in [10] and in experiment [11]. For the same compound, the AC50 in experiment [2] is 13.7 µM (active).

Take `CCCCOC(=O)COC(=O)c1ccccc1C(=O)OCCCC`: the result in [1], in experiment [2], in experiment [12], in experiment [3], in experiment [15] and in experiment [20] was inactive. Moreover, the compound was classed as inactive in experiment [19], in experiment [7], in [9], in [10] and in [11].

For `OC[C@@H](O)[C@H]1O[C@@H]2O[C@H](C(Cl)(Cl)Cl)O[C@@H]2[C@H]1O`, the outcome in [1], in [2], in experiment [12], in experiment [3], in [20] and in experiment [5] was inactive. Also, the call in experiment [6], in [7], in [9], in experiment [10] and in experiment [11] was inactive.

As usually defined, the AC50 is the concentration at which the activity in the assay is half-maximal.

The values above are taken from PubChem BioAssay (EPA / NIEHS).
